Hits are enriched below; roughly 13% of the tested compounds scored in any of these assays.
Pf growth 48h: Primary qHTS for delayed death inhibitors of the malarial parasite plastid, 48 hour incubation. Potency, µM (titrated, usually from 28.7 µM), for the others: at the highest dose activity change, negative = inhibition, actives largely listed as inhibitors. P. falciparum luciferase growth in erythrocytes, 48 h. actives 5.9% (n = 310,000); further: potency means the concentration at half of the fitted maximal effect
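Here the parasites carry a stable luciferase gene and grow inside erythrocytes in Albumax-based RPMI medium with compound for one erythrocytic cycle. Activity is scored as loss of luminescent signal.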
HCMV antiviral: qHTS Assay for inhibitors of the human cytomegalovirus (HCMV); HFF cells, HCMV-luciferase reporter, 72 h; hits give low values; activity change, negative = inhibition, % at 57.5 µM; actives 4.5% (n = 410,000); in the data active means activity change below about -60%; inconclusive means no clear call, values can overlap the other calls; inactive means above about -39%
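Two-dose cell screen: HFF monolayers treated with compounds and infected with luciferase-expressing HCMV at 1 PFU/cell, 72 h at 37C, then lysed for luciferase measurement.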
Pf growth 96h: Primary qHTS for delayed death inhibitors of the malarial parasite plastid, 96 hour incubation. actives 6.9% (n = 320,000). P. falciparum luciferase reporter growth, 96 h. Potency, µM (series often up to 28.7 µM), for the others: at the top dose activity change, negative = inhibition, actives largely listed as inhibitors; further: potency means the concentration at half of the fitted maximal effect
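P. falciparum expressing integrated firefly luciferase, in erythrocytes at 2% hematocrit, 0.05% parasitemia, incubated with compounds 96 h at 37 C, 5% CO2. Growth inhibition read as loss of luminescence; two-generation exposure targets delayed-death apicoplast inhibitors.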
HCV inhibitor: qHTS Assay for Inhibitors of Hepatitis C Virus (HCV); Huh7.5.1 HCVcc-Cre infection, luciferase reporter, 44 h; Potency, µM (doses to about 41.8 µM), for inactives: at the highest dose activity change, negative = inhibition, actives largely listed as inhibitors; actives 3.4% (n = 340,000); AID 651820, 2012; further: potency means the concentration at half of the fitted maximal effect
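A cell-based infection assay in which seeded cells (1,000 per well) receive test compound after 4 h, are inoculated with HCVcc-Cre at approximately 0.5 moi, and are incubated 44 h before luminescence detection.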
* hit, by the source's call; ? = inconclusive; . = no result shown; [ ] = remark or other dose. Unless noted, the call rests on the fitted dose curve; in most records, active means well fitted inhibition curve with a large enough effect; inconclusive means small, poorly fitted or top-dose-only effect, or another doubt; inactive means no such curve, though single readings can be large or run the other way. On the % scale 0 is the no-effect control and ±100 the full control effect.

SMILES	Pf growth 48h	HCMV antiviral	Pf growth 96h	HCV inhibitor
COc1ccccc1C(=O)NCCC(=O)Nc1nc2ccccc2[nH]1	3%	74	16%	?
Cc1ccc(CNC(=O)c2cccn2-c2nnc(N3CCCCC3)s2)cc1	.	0	.	.
COc1ccc(C(CNC(=O)c2ccccc2C)N2CCCC2)cc1 (configuration not stated)	.	47	-18%	-2%
CCOC(=O)CNC(=O)N1CCCC(CNS(=O)(=O)c2cccs2)C1 (configuration not stated)	9%	10	10µM*	9%
COc1ccc(C(C(=O)Nc2ccc(C(C)C)cc2)N(C)C(=O)Cc2cccs2)cc1 (configuration not stated)	.	51	.	.
CCCCOc1ncnc2c1[nH]c1ccc(OCC)cc12	32%	-20	5%	11%
CCc1nn(C(CC)C(=O)NCCCN2CC(C)CC(C)C2)c(=O)c2cc3oc(C)cc3n12 (configuration not stated)	?	-19	0.19µM*	?
Cc1noc(C)c1COc1cccc(C(=O)N2CCN(C/C=C/c3ccccc3)CC2)c1	10µM*	-7	.	?
CCCCn1nnnc1C(c1ccccc1)N1CCN(c2cccc(C)c2C)CC1 (configuration not stated)	.	-15	.	.
COc1ccc(Cl)cc1N/C(N)=N/c1nc(C)cc(=O)[nH]1	9%	-1	61%	-11%
O=C(/C=C/c1cccs1)Nc1nncs1	47%	0	98%	-9%
Cc1nccc2[nH]c(=O)c(C(=O)NC3CCCCC3C)cc12 (configuration not stated)	?	-9	3.3µM*	12%
O=C(Cc1ccc(S(=O)(=O)N2CCOCC2)s1)Nc1ccccc1Br	2.3µM*	0	3.7µM*	-3%
CCCN(Cc1cccs1)C(=O)Nc1cc(C)ccc1OC	.	-18	.	.
COc1ccc(Cl)cc1-c1cc(C(=O)Nc2ccccc2)[nH]n1	.	99	.	.
CCOC(=O)c1c(-c2ccc(C)o2)csc1NC(=O)CN1CCCCC1	?	1	?	?
O=C(NCc1ccccn1)c1cc(-c2ccc(Cl)cc2)oc1C(F)(F)F	-2%	-1	15%	?
C[C@@]12CCOC13C=CC(=O)C=C3CC[C@H]2O (some centres not stated)	.	-13	.	.
Cc1cccc(C(=O)N2CCc3cc(CNC(=O)COc4ccc(Cl)cc4)ccc32)c1	.	20	.	.
CCOC(=O)c1[nH]c(C)c(CN(Cc2ccco2)C(=O)C(F)(F)F)c1C	10µM*	-21	1%	?
Cc1ccc(N2C(=O)NC(=O)/C(=C/c3cnc(-c4ccccc4)nc3)C2=O)cc1C	1%	57	50%	5%
CCOc1nc(NCc2ccco2)nc(Nc2ccccc2F)n1	129%	66	?	-14%
N#Cc1cccc(C(c2nnnn2C2CCCC2)N2CCCCCC2)c1 (configuration not stated)	?	-34	12µM*	?
COc1ccc(OC)c(-c2cc(C(=O)N/N=C/c3ccc(F)cc3)c3ccccc3n2)c1	.	0	.	1%
COc1cc(O)c(C(CC(=O)N2CCCCC2)c2cc(OC)c(OC)c(OC)c2)c(OC)c1 (configuration not stated)	-19%	-2	?	15%
SMILES	Pf growth 48h	HCMV antiviral	Pf growth 96h	HCV inhibitor
CN(C)S(=O)(=O)c1cccc(NC(=O)c2ccc(S(=O)(=O)N3CCCC3)cc2)c1	-23%	-16	?	10µM*
COc1ccc(C(=O)NC(=S)Nc2cccc(S(=O)(=O)N3CCOCC3)c2)cc1	0%	-32	-2%	14µM*
COc1cccc(-n2c(SCC(=O)Nc3ccc4c(c3)OCO4)nc3c([nH]c4ccccc43)c2=O)c1	.	-3	.	.
COc1ccc(OC)c(NC(=O)CCn2cccn2)c1	.	2	.	.
COc1ccc2c(c1)C(n1c(C)ccc1C)C(=O)N2Cc1ccc(Cl)nc1 (configuration not stated)	.	-9	.	.
CCc1ccccc1-n1nnc(-c2nsc(NC(=O)c3ccc(C)c(C)c3)n2)c1C	.	-92*	.	.
O=C1Cc2ccccc2C(=O)N1	.	-2	.	.
O=C(NCCN1CCN(C(=O)Nc2ccccc2)CC1)Nc1ccccc1	.	?	5.2µM*	-2%
Cc1ccc(NC(=O)C2CCN(S(=O)(=O)c3ccc4c(c3)OCCCO4)CC2)nc1	?	-63*	?	?
Cc1ccc(C(=O)NCCCNC(=O)c2ccccc2F)cn1	3%	-6	2.9µM*	-3%
CCN(Cc1ccccc1)S(=O)(=O)c1ccc(C(=O)N(CCCN(C)C)c2nc3cc(C)cc(C)c3s2)cc1	?	-37	?	10µM*
O=C(NCCc1ccccc1)c1ccc(CSc2nc3ccncc3n2Cc2ccc(F)cc2)cc1	.	-39	.	.
COc1ccc(C(=O)N/N=C/c2ccccc2OC(=O)c2ccccc2)cc1	?	-97*	2%	?
CCN1CCN(CCCNC(=O)Cn2nc(C)n3c(cc4cc(C)ccc43)c2=O)CC1	.	-19	.	.
O=C(O)c1ccccc1C(=O)c1ccc(N2CCCC2)c([N+](=O)[O-])c1	-6%[1.15 µM]	25	12µM*	20%
Cc1ccc(Cn2nc(C)c(C(=O)NCC(c3ccc(F)cc3)N3CCOCC3)c2Cl)cc1 (configuration not stated)	10µM*	0	?	?
Cc1ccc(C)c(-c2csc(N/N=C/c3ccco3)n2)c1	?	?	22%	13µM*
CCCCn1c(=NC(=O)c2ccco2)c(C(=O)OCC)cc2c(=O)n3ccccc3nc21	?	62	.	?
COc1ccc(-c2onc(C)c2C)cc1S(=O)(=O)N1c2ccccc2CC1C (configuration not stated)	.	42	.	.
O=C(CSc1nc2ccccc2c(=O)n1-c1ccc(F)cc1)Nc1ccc(C(=O)O)cc1	-20%	36	-12%	2%
COc1cc2c3c(cccc3c1)C(=O)N(CCN1CCCC1)C2=O	.	-98*	.	.
Cc1ccc(Cn2c(CO)cnc2SCC(=O)Nc2ccc(C)c(Cl)c2)cc1	.	-13	.	.
Cc1ccc(-n2nnc3c(=O)n(Cc4ccccc4C)cnc32)cc1	1%	5	10%	9%
COc1cccc(C(=O)N2N=C(c3cccc(OC)c3)CC2(O)C(F)(F)F)c1 (configuration not stated)	9%	7	11%	?
C[C@@H]1CN(S(=O)(=O)C(C)(C)C)[C@@H](CCO)/C1=C\CCO	.	-9	.	.
CC(=NCCN1CCOCC1)C1=C(O)c2ccccc2C1=O	53%	-102*	33%	6%

High-throughput results from PubChem.
